Experimental data published in PubChem BioAssay (Tox21).
Inconclusive results are not listed. Calls of active or inactive are those of the source. Calls follow the shape of the dose curve; as a rule, active = well fitted activation curve with a large enough effect in the signal ratio in the repeat runs (not every such curve was filed as active); inconclusive = weak or mixed curves, or effect the other way; inactive = no such curve, though single readings can be large or run the other way; the % refers to the signal ratio.

Test: qHTS assay for small molecule agonists of the antioxidant response element (ARE) signaling pathway (AID 743202)
Settings: HepG2 ARE-bla reporter, beta-lactamase FRET, 16 h; series mostly up to 73.3 µM; activation: at the top concentration
Source text: U.S. Tox21 Program National Center for Advancing Translational Sciences [NCATS] NIH Chemical Genomics Center [NCGC] U.S. Environmental Protection Agency [EPA] National Institutes of Environmental Health Sciences [NIEHS] National Toxicology Program [NTP] U.S. Food and Drug Administration [FDA] Tox21 Assay Overview: Oxidative stress has been implicated in the pathogenesis of a variety of diseases ranging from cancer to neurodegeneration. The antioxidant response element (ARE) signaling pathway plays an important role in the amelioration of oxidative stress. The CellSensor ARE-bla HepG2 cell line (Invitrogen) can be used for analyzing the Nrf2/antioxidant response signaling pathway. Nrf2 (NF-E2-related factor 2) and Nrf1 are transcription factors that bind to AREs and activate these genes. The CellSensor ARE-bla Hep G2 cell line contains a beta-lactamase reporter gene under control of the Antioxidant Response Element (ARE) stably integrated into HepG2 cells. The activation of the report gene under culture conditions can be detected by fluorescence intensity. This cell line has been used to screen the Tox21 10K compound library to identify agonists that induce oxidative stress.
Tox21 Assay Protocol Summary: The ARE-bla cells were dispensed at 2,000 cells/5 ul/well in 1536-well black wall/clear bottom plates using a Multidrop dispenser. After the assay plates were incubated at a 37 C/5% CO2 incubator for 5 hours, 23 nL of compounds dissolved in DMSO, positive controls or DMSO only was transferred to the assay plate by a pin tool. The plates were incubated at 37 C for 16 hours. After 1 uL of LiveBLAzer B/G FRET substrate was added using a Flying Reagent Dispenser, the plates were incubated at room temperature for 2 hours, and fluorescence intensity was measured by an Envision plate reader.
% is scaled to controls: 0 for no effect and ±100 for the full control effect; potency is read from the fitted curve at half-maximal effect.

Which “activation” value does the source give for `N#CC(O)c1ccccc1` (stereo not given) here?
Its value is 0.249% (inactive).

With `O=C(CCN1CC1)OCC(CO)(COC(=O)CCN1CC1)COC(=O)CCN1CC1` as the compound, how does the “activation” value read?
Its value is 4.88% (inactive).

For `COc1cc(OC)nc(NC(=O)NS(=O)(=O)c2ncccc2OCC(F)(F)F)n1`, which “activation” value is on record?
Its value is -0.195% (inactive).

Which “activation” value does the source give for `CCOc1nc(C(Cl)(Cl)Cl)ns1` here?
The value was -0.243% (inactive).

Which Potency does the source give for `CCS(=O)(=O)CCSP(=O)(OC)OC` here?
The Potency was 8.63 µM (active).

With `O=P(O)(Oc1ccccc1)Oc1ccccc1` as the compound, how does the “activation” value read?
Its value is -17% (inactive).

Which “activation” value does the source give for `ClC(Cl)Br` here?
The value was 0.535% [at 94.8 µM] (inactive).

With `CN1C[C@@H](NS(=O)(=O)N(C)C)C[C@@H]2c3cccc4c3c(cn4C)C[C@H]21` as the compound, how does the “activation” value read?
The value was -4.99% (inactive).

With `CNC(=O)O/N=C(\C)SC` as the compound, how does the “activation” value read?
Its value is -12.9% (inactive).

Which “activation” value does the source give for `CCC(=O)c1ccccc1` here?
Its value is -10.8% (inactive).

Which “activation” value does the source give for `ClC(Cl)(Cl)C(Cl)(Cl)Cl` here?
The value was -4.89% [at 94.8 µM] (inactive).

For `OCCSCSCCO`, which “activation” value is on record?
The value was 0.727% (inactive).

With `Fc1cc(Br)ccc1CBr` as the compound, how does the “activation” value read?
The value was 4.99% (inactive).

Which “activation” value does the source give for `Clc1cccc(N2CCNCC2)c1` here?
The value was -8.14% (inactive).

With `ClC(Cl)C(Cl)Cl` as the compound, how does the “activation” value read?
The value was -3.84% [at 94.8 µM] (inactive).

With `COC(=O)c1ccccc1S(=O)(=O)NC(=O)Nc1nc(C)cc(C)n1` as the compound, how does the “activation” value read?
The value was 4.71% (inactive).

For `[Cl][Sn]([Cl])([Cl])[Cl]`, which “activation” value is on record?
The value was -8.81% [at 94.8 µM] (inactive).

For `CCC(C)(C)c1cc(-n2nc3ccccc3n2)c(O)c(C(C)(C)CC)c1`, which “activation” value is on record?
The value was 0.065% [at 94.8 µM] (inactive).

Which “activation” value does the source give for `CN1CCN(C(=O)O[C@H]2c3nccnc3C(=O)N2c2ccc(Cl)cn2)CC1` here?
The value was -0.608% (inactive).

Which “activation” value does the source give for `CCN(Cc1ccc(Cl)nc1)/C(=C/[N+](=O)[O-])NC` here?
Its value is 20.7% (inactive).

With `COc1cc(OC)nc(Oc2cccc(Oc3nc(OC)cc(OC)n3)c2C(=O)O)n1` as the compound, how does the “activation” value read?
The value was 14% (inactive).

Which “activation” value does the source give for `COc1cc(OC)nc(NC(=O)NS(=O)(=O)c2ncccc2C(=O)N(C)C)n1` here?
Its value is 0.198% (inactive).

With `CC(COc1ccc(Oc2ccccc2)cc1)Oc1ccccn1` (stereo not given) as the compound, how does the Potency read?
Its Potency is 48.5 µM (active).

With `CCNc1nc(NC(C)C)nc(OC)n1` as the compound, how does the “activation” value read?
The value was -9.9% (inactive).

For `NC(=O)c1cc([N+](=O)[O-])cc([N+](=O)[O-])c1`, which Potency is on record?
The Potency was 23.7 µM (active).

With `Cc1cc(C)nc(Nc2ccccc2)n1` as the compound, how does the “activation” value read?
The value was 2.69% (inactive).

With `N#CCCC#N` as the compound, how does the “activation” value read?
The value was -16.4% (inactive).

For `Cc1ncc(CNC(=O)N(CCCl)N=O)c(N)n1`, which “activation” value is on record?
Its value is 0.497% (inactive).

With `CN1C(=S)CN=C(c2ccccc2)c2cc(Cl)ccc21` as the compound, how does the “activation” value read?
Its value is 1.66% (inactive).

With `CC1=C(C(=O)O)N2C(=O)[C@@H](N)[C@H]2SC1` as the compound, how does the “activation” value read?
Its value is -7.5% [at 34.3 µM] (inactive).

Which “activation” value does the source give for `CN/C(=N\[N+](=O)[O-])NCC1CCOC1` (stereo not given) here?
The value was 13.2% (inactive).

With `O=C(Cc1ccccc1)OCc1ccccc1` as the compound, how does the “activation” value read?
The value was -10% [at 94.8 µM] (inactive).

For `Fc1ccc(C2(Cn3cncn3)OC2c2ccccc2Cl)cc1` (stereo not given), which “activation” value is on record?
The value was -3.07% (inactive).

For `O=[N+]([O-])c1cccc2c([N+](=O)[O-])cccc12`, which Potency is on record?
Its Potency is 3.88 µM (active).

Which “activation” value does the source give for `CCCCOC(=O)c1ccccc1C(=O)O` here?
Its value is -6.87% (inactive).

With `Cc1cnc[nH]1` as the compound, how does the “activation” value read?
Its value is -9.84% (inactive).

With `c1ccc(N2CCNCC2)cc1` as the compound, how does the “activation” value read?
The value was -5.05% (inactive).

Which “activation” value does the source give for `CCC1(c2ccccc2)C(=O)NC(=O)NC1=O` here?
The value was 10% [at 94.8 µM] (inactive).

With `CC(N)=S` as the compound, how does the “activation” value read?
The value was -1.7% (inactive).

Which “activation” value does the source give for `N#CCNCC#N` here?
Its value is -1.23% (inactive).
